# PLAP activator – activates human placental alkaline phosphatase | P05187 | purified PLAP enzyme, luminescent substrate read-out; stronger effect = higher value | activation fold at 20 µM | actives 1.2% (n = 96,000) | AID 696; in the data active = activation fold above about 2
# M1 antag – M1 muscarinic receptor (rat) antagonism | P08482 | CHO-M1 cells, Fluo-4 calcium, ACh EC80 antagonist mode; stronger effect = lower value | B-score at 10 µM | actives 3.4% (n = 64,000) | AID 628;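 active = calcium fluorescence response, raw or row-and-column corrected B-score, differing from the plate sample mean either way at a set confidence level, mostly lower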
# Cav32 inh – human Cav3.2 channel inhibition, primary screen; O95180; Cav3.2-expressing cells, Fluo-4 calcium fluorescence FDSS; stronger effect = lower value; B-score at 10 µM; actives 4% (n = 100,000); AID 449739;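 active = single-dose well whose peak fluorescence ratio is a statistical outlier from its plate by either plate-standardised score or position-corrected B-score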
# M1 agonist – M1 muscarinic receptor agonism; CHO-M1 cells, Fluo-4 calcium fluorescence, agonist mode; stronger effect = higher value; B-score at 10 µM; actives 3% (n = 64,000);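 active = fluorescence rise, raw or as B-score row- and column-corrected plate score, outside the 99.7% band of its plate's samples, either direction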
# M1 agonist conf – rat M1 muscarinic agonism, confirmation; shares compounds with M1 agonist; CHO-M1 cells, Fluo-4 calcium fluorescence, agonist mode; actives lie on both sides; fluorescence change (max-min) at 10 µM; actives 19% (n = 1,700); AID 1488;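 active = fluorescence change differs from the solvent-only DMSO control mean at a set confidence level in both duplicate runs; inconclusive = differs from solvent-only control mean in just one of two runs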;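 note: an EC20 dose of acetylcholine follows compound addition during the same imaging run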
# M4 ag counter – rat M4 muscarinic agonism, M1 counter-screen. actives 9% (n = 1,700). CHO M4/Gqi5 cells, Fluo-4 calcium fluorescence, agonist mode; actives lie on both sides. AID 1741. fluorescence change (max-min) at 10 µM. shares compounds with M1 agonist;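 active = fluorescence change differing from the plate's solvent-only control wells at 99.7% confidence in both duplicates, whether higher or lower; inconclusive = differs from solvent controls in only one of two duplicates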
# Hits are given with their value; - = inactive; ? = inconclusive; . = not tested or not shown. An excerpt weighted towards active compounds, which were near 7.6% of everything screened.
SMILES,PLAP activator,M1 antag,Cav32 inh,M1 agonist,others
CCOCCCn1cnc2c(c1=O)c1nc3ccccc3nc1n2-c1ccc(C)cc1,-,-,-,-,
Cc1nc(NC2=NCN(Cc3cccnc3)CN2)nc2c(C)cccc12,-,-,.,-,
Cc1ccc(SCCNC(=O)C(CO)(CO)CO)cc1,-,-,-,-,
COc1ccc(C2C(C(=O)Nc3ccccc3)=C(C)Nc3nc(CCCO)nn32)cc1 (stereo not drawn),-,-,-,-,
CC(=O)c1ccc(NC(=O)CSc2nnc(-c3ccoc3C)n2Cc2ccccc2)cc1,-,-,-,27.2,M1 agonist conf=?;M4 ag counter=-75.5
CCCCCCCCCC(=O)N/N=C/c1ccc(C)s1,-,.,-,.,
COc1ccccc1CCNC(=O)c1cnn2c(C(F)F)cc(C)nc12,-,-,-,2.5,M1 agonist conf=-;M4 ag counter=-
Cc1cc2c(cc1C)NC(c1c(C)n(C)n(-c3ccccc3)c1=O)C1=C(CC(C)(C)CC1=O)N2 (stereo not drawn),-,-,-,47,
O=C(c1ccco1)N1CCN=C1SCc1ccccc1F,-,-,-,-3.3,M1 agonist conf=-;M4 ag counter=-
CCCCCCCCCCC[C@@H](C[C@@H]1OC(=O)[C@H]1CCCCCC)OC(=O)[C@H](CC(C)C)NC=O,.,.,-,.,
O=c1c2cccc3c(N4CCOCC4)ccc(c32)c2nc3ccccc3n12,-,-,.,7.2,
CCOc1cccc(C(=O)Nc2nc(-c3ccc(S(=O)(=O)N4CCOCC4)cc3)cs2)c1,-,-,-,3.7,M1 agonist conf=-;M4 ag counter=-
CCOC(=O)CN1CCc2c(C)nc3c(-c4ccc(OC)c(OC)c4)cnn3c21,-,.,-,.,
CCOC(=O)c1c(C)n(C)c2ccc(OCC(O)CN3C(=O)c4ccccc4S3(=O)=O)cc12 (stereo not drawn),-,-,-,7.2,
Cc1ccc(C(=O)CC2(O)C(=O)N(Cc3ccc4c(c3)OCO4)c3ccccc32)cc1 (stereo not drawn),-,-,-7.5,59,M1 agonist conf=-;M4 ag counter=-
Cc1noc(C)c1COC(=O)c1cccc(S(=O)(=O)N2CCCCCC2)c1,-,-,-,3.1,M1 agonist conf=-;M4 ag counter=-
O=C1C=CCC(/C=C/c2ccccc2)O1 (stereo not drawn),.,.,-,.,
Cc1ccc(C)c(N(CC(=O)NC2CCCCC2)C(=O)CCC(=O)Nc2ccccn2)c1,-,-,.,-,
Cc1cc2cc(CCNC(=O)c3c(-c4ccccc4Cl)noc3C)c(=O)[nH]c2cc1C,-,-,-3.7,-,
Cc1ccc2ccc(C3C(=O)c4ccccc4C3=O)nc2c1,.,.,-,.,
Cc1nc2ccccn2c1C(=O)NCc1ccc2c(c1)OCO2,-,-,-,-,
O=C(Nc1cccc(S(=O)(=O)c2cccc(NC(=O)C3CC3)c2)c1)C1CC1,-,-,-,2.8,M1 agonist conf=-;M4 ag counter=-
COC(=O)c1ccc(-c2sc3nc(N4CCOCC4)c4c(c3c2N)CCCC4)o1,-,-,-,5.45,M1 agonist conf=-;M4 ag counter=-
CN1C=CC(=C2C(=O)c3ccccc3C2=O)C=C1,-,2.6,-,33,M1 agonist conf=-;M4 ag counter=?
Cc1csc(NC(=O)CSc2nnc(-c3ccncc3)n2C)n1,-,-,-,-,
SMILES,PLAP activator,M1 antag,Cav32 inh,M1 agonist,others
CC(C)CNC(=O)CSc1nnc(-c2cccc(S(=O)(=O)N3CCCCC3)c2)o1,-,.,-,.,
CC(N=c1ccccn1C(=O)Nc1ccc(Cl)cc1)c1ccco1 (stereo not drawn),-,-,-,4,M1 agonist conf=-30;M4 ag counter=?
COC(=O)c1ccc2c(=O)sc(N3CCC(C(N)=O)CC3)nc2c1,-,-,.,23.8,M1 agonist conf=132;M4 ag counter=136
CC(=O)Nc1nc(C)c(-c2csc(Nc3ccc(O)cc3)n2)s1,-,-2,-,6.4,M1 agonist conf=-;M4 ag counter=?
Cc1ccccc1Cn1nc(C)c(NC(=O)c2sc3ccccc3c2Cl)c1C,-,.,-6.8,.,
CCCCN(Cc1ccccc1)c1ncnc2nc[nH]c12,2.1,-,-,-,
O=S(=O)(NCCOCC(F)(F)C(F)F)c1ccc2oc3ccccc3c2c1,-,-,-4.6,15,M1 agonist conf=-22;M4 ag counter=-
O=C(O)c1ccc(N2C(=O)C3ON(c4ccccc4)C(c4ccccc4F)C3C2=O)cc1 (stereo not drawn),-,-,.,-,
CCOc1cccc2c1OC1(C)CC2NC(=O)N1c1ccc(OC)cc1 (stereo not drawn),-,-,-,-,
Cc1cccc(Cn2c(N3CCc4ccccc4C3)nc3c2c(=O)[nH]c(=O)n3C)c1,-,.,-,.,
CCn1ncc(Cl)c1C(=O)NC(C)c1ccccc1 (stereo not drawn),-,-,-,-,
C=CCn1c(SCc2cccnc2)nnc1-c1ccncc1,-,-,-,-,
Cc1nc2cc(N3CCCCC3)c(NC(=O)c3ccncc3)cc2c(=O)n1Cc1ccc(Cl)cc1,-,.,.,.,
Clc1ccc(OCCSc2ncccn2)cc1,-,.,-,.,
O=C(Nc1ccc(N2CCN(C(=O)c3ccco3)CC2)c(Cl)c1)c1cccs1,-,-,-,-,
O=C1NC(c2ccco2)Nc2sc3c(c21)CCN(Cc1ccccc1)C3 (stereo not drawn),-,-16.6,-,16.5,M1 agonist conf=-;M4 ag counter=-
COc1cc2c(cc1OC)C(c1cccc([N+](=O)[O-])c1)N(C(=O)c1ccc(F)cc1)CC2 (stereo not drawn),-,.,-5.3,.,
COc1ccc(-n2nnnc2SCC(=O)c2ccc(O)c(O)c2)cc1,-,-,-,11,M1 agonist conf=-;M4 ag counter=-
O=C(CN(C(=O)CNC(=O)c1ccco1)c1ccc(Cl)c(Cl)c1)NC1CCCCC1,-,-,-4.3,-,
O=C(O)c1cc2nc3c(c(C(F)(F)F)n2n1)CCc1ccccc1-3,-,-,-,-,
Cc1nn(Cc2c(Cl)cccc2Cl)c(C)c1NC(=O)c1sc2ccccc2c1Cl,-,.,-,.,
O=C(Nc1ccc(Cc2ccncc2)cc1)c1ccc(S(=O)(=O)N2CCOCC2)cc1,-,-2.5,-,13,M1 agonist conf=-;M4 ag counter=?
Cc1noc(C)c1CSc1nnc2scc(-c3ccc(Cl)cc3)n12,-,-,-,-,
CCOC(=O)c1sc(NC(=O)CSc2nnnn2-c2ccc(C)cc2)c(C(=O)OCC)c1C,-,-,-,-,
COc1cc(/C=N/NC(=O)c2c(-c3ccccc3)noc2C)ccc1O,-,.,-,.,
SMILES,PLAP activator,M1 antag,Cav32 inh,M1 agonist,others
CCNC(=S)N(Cc1ccc2c(c1)OCO2)C1CC(=O)N(c2ccc(F)cc2)C1=O (stereo not drawn),-,.,-7.1,.,
CC12CC(NC(=O)N1c1cccc(C(=O)NCc3ccccc3)c1)c1ccccc1O2 (stereo not drawn),-,.,.,.,
O=C(Cc1ccc(Cl)cc1)Nc1ccc(N2CCN(C(=O)c3ccco3)CC2)c(Cl)c1,2.4,-,-,-,
O=C(/C=C(\O)c1ccc(Cl)cc1)C(=O)NNC(=O)C(O)(c1ccccc1)c1ccccc1,-,.,-8.6,.,
O=C(O)C1CCN(S(=O)(=O)/C=C/c2ccccc2)CC1,-,.,-,.,
Cc1cc(C)c2nc(N3CCCN(C(=O)c4cnccn4)CC3)c(C#N)cc2c1,-,-,-,-,
Cc1ccc(CN2C(=O)C(C)(C)Oc3ccc(C(=O)N4CCCCC4)cc32)cc1,-,-,-5.2,-,
N#CC(C(=O)OC1CCCCC1)c1nc2ccccc2nc1N1CCOCC1 (stereo not drawn),-,4.81,-,71.6,M1 agonist conf=-;M4 ag counter=-
CCOc1ccc2nc(NCCNC(=O)CC)c(C#N)cc2c1,-,-,-,9.69,M1 agonist conf=133;M4 ag counter=-
CCOC(=O)C1CCCN(C(=O)C(C)Oc2ccc(Cl)cc2Cl)C1 (stereo not drawn),-,-,-,4.5,

# Source: PubChem BioAssay (several laboratories)
